Measurements published in PMC7862700, “An all-to-all approach to the identification of sequence-specific readers for epigenetic DNA modifications on cytosine”.

What was measured:
Assay in all cases: DAPPL (digital affinity profiling via proximity ligation, sequencing); 10 mM Tris-HCl pH 7.5, 50 mM NaCl, 1 mM DTT, 4% glycerol, room temperature, 30 min; GST-TFs on glutathione beads, 16-mer random dsDNA library, 0.1% formaldehyde crosslink after washing; high values mean tight binding
Conditions in all cases: protein: recombinant; tags: N-terminal GST; dsDNA, one strand shown
GABPA = target: T1, GABPA (Homo sapiens, UniProt Q06546 1-454)
T1 sequence: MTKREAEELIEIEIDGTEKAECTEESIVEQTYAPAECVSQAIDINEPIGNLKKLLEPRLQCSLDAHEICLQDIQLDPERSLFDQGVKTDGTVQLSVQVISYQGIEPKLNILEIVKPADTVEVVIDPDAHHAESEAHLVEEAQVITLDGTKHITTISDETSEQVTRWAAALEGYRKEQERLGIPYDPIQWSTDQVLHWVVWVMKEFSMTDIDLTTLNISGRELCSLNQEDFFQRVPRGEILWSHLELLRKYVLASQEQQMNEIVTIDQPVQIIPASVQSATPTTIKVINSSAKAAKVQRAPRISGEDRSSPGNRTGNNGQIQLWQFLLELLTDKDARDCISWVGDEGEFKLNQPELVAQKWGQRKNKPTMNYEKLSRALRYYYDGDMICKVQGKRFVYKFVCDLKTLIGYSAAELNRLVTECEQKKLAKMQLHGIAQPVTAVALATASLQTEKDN
Method in brief: (§1)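 The binding signal reported is, for every hexamer, its read frequency for a factor over its read frequency for the tag-only sample. Reads came from pools of yeast-expressed, GST-fused human transcription factors on glutathione beads, barcoded with DNA and mixed with that sample, which were incubated with 200 nmole of a random double-stranded 16-mer DNA library in Tris/NaCl/DTT/glycerol buffer at room temperature for 30 min. After washing, the pools were crosslinked with 0.1% formaldehyde, proximity-ligated with BsaI/T4 ligase for 1 h at 37 °C, PCR-amplified and sequenced on an Illumina NextSeq500.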

EHF = target: T2, EHF (Homo sapiens, UniProt Q9NZC4 1-300)
T2 sequence: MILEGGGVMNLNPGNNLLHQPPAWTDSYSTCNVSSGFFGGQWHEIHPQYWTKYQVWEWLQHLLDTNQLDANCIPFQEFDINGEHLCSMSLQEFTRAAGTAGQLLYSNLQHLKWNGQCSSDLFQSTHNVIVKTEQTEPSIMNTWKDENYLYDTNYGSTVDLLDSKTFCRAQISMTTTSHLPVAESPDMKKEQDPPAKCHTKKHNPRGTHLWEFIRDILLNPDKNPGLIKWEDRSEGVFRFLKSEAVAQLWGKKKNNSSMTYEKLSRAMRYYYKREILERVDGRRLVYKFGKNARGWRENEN
Method in brief: as §1

ETV5 = ETV5 (Homo sapiens, UniProt P41161 1-510)
Method in brief: as §1

ELK4 = target: T3, ELK4 (Homo sapiens, UniProt P28324-2 1-405)
T3 sequence: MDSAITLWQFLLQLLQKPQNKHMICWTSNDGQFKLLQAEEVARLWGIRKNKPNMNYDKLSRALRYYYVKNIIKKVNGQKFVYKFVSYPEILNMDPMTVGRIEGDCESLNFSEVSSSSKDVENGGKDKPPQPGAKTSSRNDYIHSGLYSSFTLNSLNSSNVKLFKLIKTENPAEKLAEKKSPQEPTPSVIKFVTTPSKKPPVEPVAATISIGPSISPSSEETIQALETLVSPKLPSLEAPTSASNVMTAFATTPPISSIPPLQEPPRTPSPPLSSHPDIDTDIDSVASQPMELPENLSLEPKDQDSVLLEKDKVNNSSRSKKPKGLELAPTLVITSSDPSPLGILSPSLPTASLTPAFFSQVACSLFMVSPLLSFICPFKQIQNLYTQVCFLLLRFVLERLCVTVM
Method in brief: as §1

Chain of ETV5 (P41161 whole entry): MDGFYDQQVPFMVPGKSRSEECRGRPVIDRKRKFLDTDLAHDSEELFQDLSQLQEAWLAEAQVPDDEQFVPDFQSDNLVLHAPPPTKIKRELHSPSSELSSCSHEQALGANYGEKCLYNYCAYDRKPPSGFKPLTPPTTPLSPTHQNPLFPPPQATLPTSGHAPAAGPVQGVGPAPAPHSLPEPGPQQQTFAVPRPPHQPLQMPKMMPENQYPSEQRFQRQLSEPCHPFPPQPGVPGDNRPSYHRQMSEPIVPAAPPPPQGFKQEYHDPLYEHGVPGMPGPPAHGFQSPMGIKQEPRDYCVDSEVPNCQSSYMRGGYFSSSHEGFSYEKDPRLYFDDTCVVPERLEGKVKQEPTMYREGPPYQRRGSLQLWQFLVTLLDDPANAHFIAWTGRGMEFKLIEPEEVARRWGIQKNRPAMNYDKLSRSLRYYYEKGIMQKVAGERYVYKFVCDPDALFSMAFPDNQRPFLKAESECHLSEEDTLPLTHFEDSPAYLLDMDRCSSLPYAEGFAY

Sequence: CGAAGG
- binding signal (GABPA): 1 fold enrichment (6-mer frequency, TF over GST control)
- binding signal (EHF): 1.03 fold enrichment (6-mer frequency, TF over GST control)
- binding signal (ETV5): 1.05 fold enrichment (6-mer frequency, TF over GST control)
- binding signal (ELK4): 1.06 fold enrichment (6-mer frequency, TF over GST control)
